Among all 48,000 compounds or so, about 13,000 (27%) showed an effect of 50% or more. The list shows a part of the results.

In the assay the test system is Wolbachia pipientis. Description: Anti-Wolbachia Cell-Based Screen. The following applies: 5 µM. Further details: scale not given: in the data most compounds retested in dose-response had high values. In kind it is functional.
Take `Cc1nn(C)c(C)c1C1CCCN1CC(=O)NC(C1CC1)C1CC1` (centres undefined): the “Percent Effect” value is on record as 8.112%.

As for `CC(NC(=O)NCC1(c2ccccc2)CCC1)c1nncn1C` (centres undefined), the “Percent Effect” value is 0.9782%.

Consider `Cc1nc(N2CCCC2)nc2c1CCN(C(=O)CC1CC1)CC2`, for which the “Percent Effect” value was 43.96%.

As for `CCc1nc(C2CCCN2Cc2nnc(CC)o2)no1` (centres undefined), the “Percent Effect” value was -8.839%.

Take `FC(F)(F)c1ccnc(N2CCCN(C3CCOCC3)CC2)c1`: the “Percent Effect” value was -6.382%.

In the case of `CC(=O)Nc1cccc(CN2CCN(C3=NCC(C)(C)S3)CC2)c1`, the “Percent Effect” value is recorded as 100.4%.

Turning to `COCc1noc(C2(c3ccc(Br)cc3)CCOCC2)n1`, the “Percent Effect” value is reported as -15.05%.

In the case of `COc1ccc(OCc2cc(C(=O)N3CCOCC3)n[nH]2)c(Cl)c1`, the “Percent Effect” value is reported as -1.083%.

Regarding `CN(C)C(=O)CN1CCC2(CCN(Cc3nccs3)CC2)C1=O.O=C(O)C(F)(F)F`, the “Percent Effect” value was -19.71%.

On to `COCCC1(C(=O)O)CCCN(C(=O)c2cnc3c(c2)CCCC3)C1` (centres undefined), for which the “Percent Effect” value amounted to 8.826%.

For the compound `CCN1CCN(C(=O)c2cc(C(=O)OC)nn2-c2ccccc2)CC1`, the “Percent Effect” value is -11.35%.

On to `Cc1nc(C)n(CCCNc2ncnc3onc(C)c23)n1`, for which the “Percent Effect” value is recorded as 1.931%.

In the case of `Cc1cc(C[C@@H]2CCC[C@H]2NCc2c[nH]nc2-c2ccccc2)on1.O=C(O)CC(O)(CC(=O)O)C(=O)O`, the “Percent Effect” value is reported as 114%.

Take `N#Cc1cccc(N2CCOCC3(CCCN(C(=O)NC4CC4)C3)C2)c1` (centres undefined): the “Percent Effect” value came to 10.86%.

Turning to `CCN(CC)CCN(CC(C)C)c1cc(C(F)(F)F)nc2ncnn12`, the “Percent Effect” value is reported as -0.1585%.

Turning to `CC(C)S(=O)(=O)NCC1CCCN(C(=O)c2cccnc2)C1` (centres undefined), the “Percent Effect” value is -9.569%.

Regarding `Cc1cnc(C)c(N2CCN(CC3CCCO3)CC2)n1` (centres undefined), the “Percent Effect” value is listed as 94.75%.

Consider `Cc1ccc(CN2C[C@H](O)C[C@H]2c2nc(-c3ccc(F)cc3)no2)cc1`, for which the “Percent Effect” value is recorded as -12.23%.

Turning to `O=C(NCCc1ccsc1)c1ccoc1`, the “Percent Effect” value was found to be 7.959%.

Turning to `CN1CC(C(=O)NCCOc2ccc3c(c2)OCO3)CC1=O` (centres undefined), the “Percent Effect” value was determined as 106.4%.

On to `O=C(NC1CCN(c2ccc(-c3ccccc3F)nn2)C1)c1ccc[nH]1` (centres undefined), for which the “Percent Effect” value is on record as 5.245%.

`Cc1nn(C)c(N2CCOCC2)c1CNCc1ccc(C(C)O)cc1` (centres undefined): the “Percent Effect” value is 111.2%.

Regarding `CN(C)c1cncc(C2CCCN(c3cnccn3)C2)n1` (centres undefined), the “Percent Effect” value stood at 69.21%.

Take `COc1ccnc(N2CCc3ccc(OC(F)F)cc3C2)n1`: the “Percent Effect” value is 18.95%.

`N#Cc1cc(F)ccc1NCC1CCN(S(=O)(=O)C(F)F)CC1`: the “Percent Effect” value is recorded as -12.01%.

On to `CCc1ccc(C2COCCN2C(=O)Nc2cccc(C(C)=O)c2)o1` (centres undefined), for which the “Percent Effect” value is listed as -4.107%.

For `COc1ccc(N2CCC(N3C[C@H](NC(C)=O)[C@@H](C(C)C)C3)CC2)cc1`, the “Percent Effect” value came to 0.1798%.

Regarding `CCN1CCn2c(C)cnc2C12CCN(C(=O)c1ccc(Cl)cc1)CC2.O=C(O)C(F)(F)F`, the “Percent Effect” value is on record as -23.96%.

For the compound `COCCn1cnnc1C(C)NC(=O)c1[nH]c2c(C)cc(C)cc2c1C` (centres undefined), the “Percent Effect” value was -15.82%.

For `Cc1cnc(C(=O)N2CCC3(CCN(Cc4ccccn4)C3=O)C2)cn1.O=C(O)C(F)(F)F` (centres undefined), the “Percent Effect” value is recorded as 102.4%.

For `CCc1nsc(NC2CCOC3(CCCC3)C2)n1` (centres undefined), the “Percent Effect” value is given as -3.423%.

Turning to `Cc1ccc(C(C(=O)NCCc2nc(C)cc(C)n2)N(C)C)cc1` (centres undefined), the “Percent Effect” value is recorded as 11.55%.

Consider `O=C(Nc1nccs1)N1CCCC(N2CCNC2=O)C1` (centres undefined), for which the “Percent Effect” value is given as -14.98%.

On to `Cc1nc(C)n(CC2CCCN2CCCOc2ccc(F)cc2)n1` (centres undefined), for which the “Percent Effect” value was 2.053%.

In the case of `Cc1ncc(CNC(=O)Cc2cccs2)c(C2CCCN2C)n1` (centres undefined), the “Percent Effect” value amounted to 125.2%.

On to `Cc1ccc(C(=O)NS(=O)(=O)c2cc(Cl)ccc2Cl)c(=O)[nH]1`, for which the “Percent Effect” value is 0.2464%.

For the compound `Oc1cc(CC2COCCN(CC3(O)CCOCC3)C2)ncn1` (centres undefined), the “Percent Effect” value stood at 130%.

Turning to `O=C(Nc1cc(-c2cccnc2)no1)C1CCCCC1`, the “Percent Effect” value was -34.68%.

Consider `CN(C)Cc1nn(C)c2c1CN(C(=O)Nc1cccc(F)c1)C2`, for which the “Percent Effect” value is listed as -15.2%.

With `CC1(C)OCC2(CO1)CN(S(=O)(=O)c1ccc(Cl)s1)C2`, the “Percent Effect” value is -3.142%.

Consider `CCNc1ncc(C(=O)N2Cc3nc(C)[nH]c(=O)c3C2)cn1`, for which the “Percent Effect” value turned out to be 110.8%.

For the compound `COCC(C)(CCO)NC(=O)Nc1cccc(Br)c1C` (centres undefined), the “Percent Effect” value is recorded as 7.029%.

Take `Cc1cc2nc(C(C)C)cc(N[C@H](C(N)=O)C(C)C)n2n1`: the “Percent Effect” value is on record as -8.312%.

Turning to `COc1ccc(CC(=O)N(C)c2cccnc2N(C)C)c(Cl)c1`, the “Percent Effect” value is on record as 3.868%.

On to `COc1ccc(F)cc1CN1CCC(O)(CN2CCCCC2)C1` (centres undefined), for which the “Percent Effect” value is listed as 8.228%.

Take `Cc1nc(CN2C[C@@H]3CN(C(=O)c4cnccn4)C[C@@H]3C2)cs1.O=C(O)C(F)(F)F`: the “Percent Effect” value is 0.3524%.

With `CN(C)C(=O)N1CCC2(CCCN(c3ncccn3)C2)C1.O=C(O)C(F)(F)F` (centres undefined), the “Percent Effect” value was 113.7%.

Regarding `CCN1CCCC1CNCc1cc2cc(OC)c(OC)cc2[nH]c1=O` (centres undefined), the “Percent Effect” value is 127.9%.

In the case of `O=C(CCCNC(=O)Nc1ccc(F)cc1F)Nc1cn[nH]c1`, the “Percent Effect” value was -17.8%.

For `CN(C)CCn1ccnc1C1CCCN(C(=O)CCc2cccnc2)C1` (centres undefined), the “Percent Effect” value is given as -16.88%.

Regarding `O=C1NC2(CCN(Cc3ccccc3Cl)CC2)CC1c1ccccc1` (centres undefined), the “Percent Effect” value was 14.18%.

Turning to `CC1CCN(S(=O)(=O)NCC2CCOc3ccccc3C2)CC1` (centres undefined), the “Percent Effect” value came to -7.362%.

Regarding `CC(=O)N1CCN2C[C@H](CO)[C@@H](c3ccccc3)[C@H]2C1`, the “Percent Effect” value came to 95.75%.

With `Cc1ccc(NS(=O)(=O)CC2=NC(=O)n3cccc3C2=O)cc1`, the “Percent Effect” value is recorded as 7.318%.

Consider `N#Cc1cccc(C(=O)N2CCc3c(COCC4CC4)cncc3C2)c1.O=C(O)C(F)(F)F`, for which the “Percent Effect” value was -0.2698%.

As for `CC1CCN(S(=O)(=O)NCc2ccccc2Cn2cncn2)CC1`, the “Percent Effect” value is reported as 5.954%.

As to `CCN(CC)CC1CCN(Cc2ccn(C)c(=O)c2)CC1`, the “Percent Effect” value was 118.1%.

Regarding `COCCn1ccnc1C1CCCN(C(=O)c2ccccc2C#N)C1` (centres undefined), the “Percent Effect” value is given as -8.592%.

Take `CCc1nc2c(c(N3CCOCC3)n1)CCN(C(=O)N1CCCC1)CC2`: the “Percent Effect” value is reported as -8.543%.

For `COc1cccc2c1N(S(=O)(=O)c1cc(C(=O)O)cs1)CCC2`, the “Percent Effect” value is recorded as -3.989%.

For `CC1(CCC(=O)N2CCC(n3cc(C4(O)CCCC4)nn3)CC2)CC1`, the “Percent Effect” value is on record as 8.722%.

In the case of `COC(=O)CN1CCN(c2nc3c(s2)c(C)nn3C)C(C)C1=O` (centres undefined), the “Percent Effect” value is -10.29%.

`CN(C)C1CCCN(C(=O)CCc2csc(N)n2)CC1` (centres undefined): the “Percent Effect” value is reported as -10.57%.

For `O=C(NCCNc1cnccn1)N1CCCC(N2CCCC2)C1` (centres undefined), the “Percent Effect” value turned out to be 106%.

(Values after ChEMBL document CHEMBL3988442, “University of Dundee, Small-Polar-MMV Screening Library” (2021).)
